From PubChem BioAssay AID720511 (Broad Institute, 2013)
About 1,300 (0.37%) of roughly 350,000 compounds were called active.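 Rule for the calls: active = mean added fluorescence quench of at least 8% versus neutral control, with both replicates also reaching 8%; inconclusive = only one of the mean or replicate conditions met; inactive = mean below 8% and not both replicates reaching 8%.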 The list comes from a sample in which actives are over-represented; it also holds similar structures and randomly drawn compounds.

experiment: F508del CFTR correction, initial screen, CFBE line, single point (AID 720511); settings: CFBE cells, YFP halide quenching, at 7.58 µM, hits give high values, % fluorescence drop versus neutral controls, stimulated with forskolin plus potentiator P3;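 note: cells transiently co-express mutant CFTR-F508del with the halide-sensitive YFP; corrector assay measuring rescue of mutant channel to the surface after 24 h compound exposure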

**Q.** For C[C@H](CO)N1C[C@H](C)[C@@H](CN(C)C(=O)C2CC2)Oc2ncc(-c3cccc(C#N)c3)cc2C1=O, which activity (quench increase) is on record?
**A.** Its activity (quench increase) is 0.111% (inactive).

**Q.** For COc1ccc(OC)c(/C(C)=N\NC(=O)c2cc3cc(Cl)ccc3n2C)c1, which activity (quench increase) is on record?
**A.** The activity (quench increase) was 14.1% (active).

**Q.** Which activity (quench increase) does the source give for COCC(=O)Nc1ccc2c(c1)OC[C@@H](C)N(C(=O)c1ccncc1)C[C@@H](C)[C@@H](OC)CN(C)C2=O here?
**A.** The activity (quench increase) was -2.81% (inactive).

**Q.** With CCCn1nc(C(=O)Nc2ccc3nc(C)sc3c2)c2ccccc2c1=O as the molecule, how does the activity (quench increase) read?
**A.** The activity (quench increase) was -0.539% (inactive).

**Q.** Which activity (quench increase) does the source give for C[C@@H]1CN([C@@H](C)CO)C(=O)c2cc(NS(C)(=O)=O)ccc2O[C@@H]1CN(C)C here?
**A.** The activity (quench increase) was 0.661% (inactive).

**Q.** With COc1cc(C#Cc2ccc3cc(CCCO)oc(=O)c3c2)cc(OC)c1 as the molecule, how does the activity (quench increase) read?
**A.** Its activity (quench increase) is 9.06% (active).

**Q.** Which activity (quench increase) does the source give for O=C(C1CCCC1)N1CC(=O)N2[C@H](C1)[C@@H](c1ccc(-c3ccccc3F)cc1)[C@@H]2CO here?
**A.** Its activity (quench increase) is -2.35% (inactive).

**Q.** For COc1ccc(CNS(=O)(=O)c2ccc(-c3cnc(C4CC4)o3)cc2)cc1, which activity (quench increase) is on record?
**A.** The activity (quench increase) was -1.13% (inactive).

**Q.** For O=C(c1ccccc1)N1CCN(c2cc(-c3ccccc3)nc3cc(-c4cccc(Cl)c4)nn23)CC1, which activity (quench increase) is on record?
**A.** The activity (quench increase) was -2.01% (inactive).

**Q.** Which activity (quench increase) does the source give for CCCC(=O)Nc1ccc2c(c1)C(=O)N(C)C[C@@H](OC)[C@H](C)CN(C(C)=O)[C@H](C)CO2 here?
**A.** Its activity (quench increase) is -1.19% (inactive).

**Q.** Which activity (quench increase) does the source give for CC(=O)Nc1cccc(-c2ccnc3c2CC(C)(C(=O)NCc2ccco2)O3)c1 (centres undefined) here?
**A.** The activity (quench increase) was 7.38% (inactive).

**Q.** With CCOC(=O)C(C)Oc1cccc2c(=O)n(CC(=O)NCCc3ccc(OC)c(OC)c3)ccc12 (centres undefined) as the molecule, how does the activity (quench increase) read?
**A.** Its activity (quench increase) is 2.66% (inactive).

**Q.** For Cn1cc(C2OC(=O)c3ccccc32)c2ccccc21 (centres undefined), which activity (quench increase) is on record?
**A.** Its activity (quench increase) is 1.54% (inactive).

**Q.** With O=C(C[C@@H]1C=C[C@@H](NS(=O)(=O)c2ccccc2)[C@@H](CO)O1)NCc1ccccc1F as the molecule, how does the activity (quench increase) read?
**A.** The activity (quench increase) was -1.3% (inactive).

**Q.** For CCN(CC)CCCNC(=O)c1cc2c(=O)[nH]c3ccc(C)cc3c2s1, which activity (quench increase) is on record?
**A.** Its activity (quench increase) is 4.04% (inactive).

**Q.** Which activity (quench increase) does the source give for Cc1cccc(C(=O)OCC(=O)NCC(C)C)c1O here?
**A.** The activity (quench increase) was 0.752% (inactive).

**Q.** For C[C@@H](NC(=O)[C@@H]1[C@@H](CO)[C@@H]2Cn3c(ccc(C4=CCCCC4)c3=O)[C@@H]2N1C)c1ccccc1, which activity (quench increase) is on record?
**A.** Its activity (quench increase) is 1.82% (inactive).

**Q.** Which activity (quench increase) does the source give for COc1ccccc1-n1ccnc1SCC(=O)NC(C)(C)C here?
**A.** The activity (quench increase) was 0.912% (inactive).

**Q.** Which activity (quench increase) does the source give for C[C@H](CO)N1C[C@H](C)[C@H](CN(C)C(=O)Nc2ccccc2)Oc2ccc(NC(=O)C3CC3)cc2CC1=O here?
**A.** The activity (quench increase) was 1.47% (inactive).
